# Measurements as given in the supplement of paper PMC10849652.
# Of roughly 8,800 targets only a part is listed; those with a hit were picked by preference. About 0.5% of all pairs of compound and target were hits. Unmarked numbers belong to inactive results.
# Tests used:
# Experiment in all cases: log2 fold change, soluble protein after heating vs DMSO (PISA); higher = thermal stabilisation; K562 lysate, 10 uM; active = over 0.2 and 3.5 SD of the protein, either way, in both replicates (recomputed)
# erlotinib = compound: C#Cc1cccc(Nc2ncnc3cc(OCCOC)c(OCCOC)cc23)c1 [erlotinib]
# How it was run: (§1)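 K562 pellets were dounce-homogenised in PBS pH 7.4 containing 1 mM MgCl2, and the crude extract, at 1 mg/mL protein, was exposed to 10 μM compound for 30 min. Aliquots were heated for 3 min across 48°C-58°C, pooled, brought to 0.5% NP-40 at 4°C and spun at 21,000xg for 90 min, with the supernatant taken as soluble protein. TMTpro 16plex LC-MS/MS with equalised channel sums quantified that protein. Values are log-two fold changes in thermal stability relative to solvent controls, taken from duplicates.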
# [1] = compound: C/C(=N\NC(=O)C1=CC(=CC=C1)S(=O)(=O)N2CCOCC2)/C3=C(C=CC(=C3)Cl)O
# How it was run: as §1
# [2] = compound: C1=CC(=CC=C1C2=NC3=C(N2)C=C(C=C3)C(=O)N)OC4=CC=C(C=C4)Cl
# How it was run: as §1
# [3] = compound: C1=CC2=C(C=CC(=C2)/C=C\3/C(=O)NC(=NCC4=CC=CS4)S3)N=C1
# How it was run: as §1
# [4] = compound: C1=CC2=NC=CN=C2C=C1/C=C/3\C(=O)NC(=O)S3
# How it was run: as §1
# [5] = compound: C1=CC=C(C=C1)C2=NC(=C(N2)C3=CC=NC=C3)C4=CC(=C(C=C4)Cl)O
# How it was run: as §1
# [6] = compound: C1=CC=C2C(=C1)C3=NNC4=CC=CC(=C43)C2=O
# How it was run: as §1
# [7] = compound: C1CCN(C1)C(=O)NC2=CC=CC(=C2)NC3=NC=C(C(=N3)NCCC4=CN=CN4)Br
# How it was run: as §1
# [8] = compound: C1CN(CCC1(CC2=CC=C(C=C2)Cl)N)C3=NC=NC4=C3C=CN4
# How it was run: as §1
# IRAK-1-4 Inhibitor I = compound: C1COCCN1CCN2C3=CC=CC=C3N=C2NC(=O)C4=CC(=CC=C4)[N+](=O)[O-] [IRAK-1-4 Inhibitor I]
# How it was run: as §1
# Sequence of UniProt Q8NF50 (Q8NF50 whole entry, looked up): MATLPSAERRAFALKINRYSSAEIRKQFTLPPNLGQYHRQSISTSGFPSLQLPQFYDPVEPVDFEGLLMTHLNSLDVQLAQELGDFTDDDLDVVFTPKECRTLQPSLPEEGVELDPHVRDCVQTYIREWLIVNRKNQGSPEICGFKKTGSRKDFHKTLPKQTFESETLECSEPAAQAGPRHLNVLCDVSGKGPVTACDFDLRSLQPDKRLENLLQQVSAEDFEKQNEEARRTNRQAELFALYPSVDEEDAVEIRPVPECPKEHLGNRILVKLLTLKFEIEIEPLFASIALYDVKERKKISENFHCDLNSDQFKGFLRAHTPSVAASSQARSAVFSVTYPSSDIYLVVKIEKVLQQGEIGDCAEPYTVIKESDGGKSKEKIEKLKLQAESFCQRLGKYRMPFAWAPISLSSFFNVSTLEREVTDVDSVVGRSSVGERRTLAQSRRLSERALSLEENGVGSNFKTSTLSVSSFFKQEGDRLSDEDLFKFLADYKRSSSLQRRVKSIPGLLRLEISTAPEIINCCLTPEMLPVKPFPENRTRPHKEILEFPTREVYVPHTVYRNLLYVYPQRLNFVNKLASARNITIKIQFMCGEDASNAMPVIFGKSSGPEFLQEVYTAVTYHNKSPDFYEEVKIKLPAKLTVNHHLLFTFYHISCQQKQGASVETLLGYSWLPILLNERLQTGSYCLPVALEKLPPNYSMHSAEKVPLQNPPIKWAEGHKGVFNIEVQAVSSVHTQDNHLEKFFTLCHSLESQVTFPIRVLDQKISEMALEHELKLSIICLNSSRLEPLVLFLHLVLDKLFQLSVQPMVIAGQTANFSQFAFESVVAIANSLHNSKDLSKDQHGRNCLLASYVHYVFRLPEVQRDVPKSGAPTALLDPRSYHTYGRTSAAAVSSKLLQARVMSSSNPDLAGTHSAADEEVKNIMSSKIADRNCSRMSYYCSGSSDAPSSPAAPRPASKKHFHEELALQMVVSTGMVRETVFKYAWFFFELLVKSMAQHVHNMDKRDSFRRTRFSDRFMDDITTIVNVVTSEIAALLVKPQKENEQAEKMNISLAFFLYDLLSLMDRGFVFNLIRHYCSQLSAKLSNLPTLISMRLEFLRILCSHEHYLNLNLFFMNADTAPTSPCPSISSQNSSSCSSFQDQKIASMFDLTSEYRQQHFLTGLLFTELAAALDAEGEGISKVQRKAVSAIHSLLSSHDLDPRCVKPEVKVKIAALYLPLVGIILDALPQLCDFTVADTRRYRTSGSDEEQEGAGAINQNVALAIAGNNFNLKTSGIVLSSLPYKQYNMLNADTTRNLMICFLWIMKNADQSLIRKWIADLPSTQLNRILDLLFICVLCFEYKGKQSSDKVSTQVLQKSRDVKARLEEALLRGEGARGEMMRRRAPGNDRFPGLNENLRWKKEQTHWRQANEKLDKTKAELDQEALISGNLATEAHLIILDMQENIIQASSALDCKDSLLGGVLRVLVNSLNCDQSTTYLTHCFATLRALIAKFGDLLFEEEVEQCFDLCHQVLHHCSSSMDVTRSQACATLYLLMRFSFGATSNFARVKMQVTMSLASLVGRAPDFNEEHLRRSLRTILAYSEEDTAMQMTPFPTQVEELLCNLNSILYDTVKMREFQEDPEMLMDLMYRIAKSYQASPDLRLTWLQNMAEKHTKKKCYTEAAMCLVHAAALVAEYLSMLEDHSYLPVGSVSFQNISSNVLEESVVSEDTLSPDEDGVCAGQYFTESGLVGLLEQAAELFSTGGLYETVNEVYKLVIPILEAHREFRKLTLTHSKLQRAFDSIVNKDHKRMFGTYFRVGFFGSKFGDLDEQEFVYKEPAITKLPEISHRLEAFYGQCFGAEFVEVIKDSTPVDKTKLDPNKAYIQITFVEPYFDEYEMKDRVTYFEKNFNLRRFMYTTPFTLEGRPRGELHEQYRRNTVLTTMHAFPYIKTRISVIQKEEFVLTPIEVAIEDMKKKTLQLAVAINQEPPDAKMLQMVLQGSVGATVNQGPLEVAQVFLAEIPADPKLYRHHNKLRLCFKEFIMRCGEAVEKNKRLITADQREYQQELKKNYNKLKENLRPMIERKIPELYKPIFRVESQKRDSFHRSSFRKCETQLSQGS
# Sequence of UniProt Q9H2P9 (Q9H2P9 whole entry, looked up): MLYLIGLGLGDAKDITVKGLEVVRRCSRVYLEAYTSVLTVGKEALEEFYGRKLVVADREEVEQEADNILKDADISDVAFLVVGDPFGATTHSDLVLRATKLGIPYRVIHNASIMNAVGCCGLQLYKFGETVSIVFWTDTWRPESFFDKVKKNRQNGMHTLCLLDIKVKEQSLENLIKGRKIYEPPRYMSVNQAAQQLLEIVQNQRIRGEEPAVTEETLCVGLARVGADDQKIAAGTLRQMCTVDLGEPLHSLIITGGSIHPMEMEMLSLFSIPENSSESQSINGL
# Sequence of UniProt Q92989 (Q92989 whole entry, looked up): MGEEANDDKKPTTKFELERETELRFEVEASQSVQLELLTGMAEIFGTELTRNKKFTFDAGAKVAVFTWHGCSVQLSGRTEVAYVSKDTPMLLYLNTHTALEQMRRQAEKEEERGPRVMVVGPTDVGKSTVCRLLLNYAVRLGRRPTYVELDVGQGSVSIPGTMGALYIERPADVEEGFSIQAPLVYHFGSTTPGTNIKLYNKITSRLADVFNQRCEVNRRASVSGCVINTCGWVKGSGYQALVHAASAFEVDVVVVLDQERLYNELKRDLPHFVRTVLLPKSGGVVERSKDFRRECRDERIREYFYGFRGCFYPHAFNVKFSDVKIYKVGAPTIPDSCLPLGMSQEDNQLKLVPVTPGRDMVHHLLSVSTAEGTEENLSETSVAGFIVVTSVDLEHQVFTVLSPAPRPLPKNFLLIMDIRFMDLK
# Sequence of UniProt P29373 (P29373 whole entry, looked up): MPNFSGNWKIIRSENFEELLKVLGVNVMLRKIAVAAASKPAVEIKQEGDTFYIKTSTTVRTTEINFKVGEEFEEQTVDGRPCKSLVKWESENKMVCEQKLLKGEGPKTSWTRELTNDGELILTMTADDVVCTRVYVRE
# Sequence of UniProt Q14019 (Q14019 whole entry, looked up): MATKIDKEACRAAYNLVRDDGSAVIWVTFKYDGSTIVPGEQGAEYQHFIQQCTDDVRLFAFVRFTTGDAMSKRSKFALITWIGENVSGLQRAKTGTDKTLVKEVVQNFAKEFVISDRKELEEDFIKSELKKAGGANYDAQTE
# Sequence of UniProt Q9H5X1 (Q9H5X1 whole entry, looked up): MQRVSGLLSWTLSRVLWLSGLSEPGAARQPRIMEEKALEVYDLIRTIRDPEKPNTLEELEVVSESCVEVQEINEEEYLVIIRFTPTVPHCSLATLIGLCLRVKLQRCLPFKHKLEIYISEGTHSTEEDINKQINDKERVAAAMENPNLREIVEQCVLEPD
# Sequence of UniProt P50416 (P50416 whole entry, looked up): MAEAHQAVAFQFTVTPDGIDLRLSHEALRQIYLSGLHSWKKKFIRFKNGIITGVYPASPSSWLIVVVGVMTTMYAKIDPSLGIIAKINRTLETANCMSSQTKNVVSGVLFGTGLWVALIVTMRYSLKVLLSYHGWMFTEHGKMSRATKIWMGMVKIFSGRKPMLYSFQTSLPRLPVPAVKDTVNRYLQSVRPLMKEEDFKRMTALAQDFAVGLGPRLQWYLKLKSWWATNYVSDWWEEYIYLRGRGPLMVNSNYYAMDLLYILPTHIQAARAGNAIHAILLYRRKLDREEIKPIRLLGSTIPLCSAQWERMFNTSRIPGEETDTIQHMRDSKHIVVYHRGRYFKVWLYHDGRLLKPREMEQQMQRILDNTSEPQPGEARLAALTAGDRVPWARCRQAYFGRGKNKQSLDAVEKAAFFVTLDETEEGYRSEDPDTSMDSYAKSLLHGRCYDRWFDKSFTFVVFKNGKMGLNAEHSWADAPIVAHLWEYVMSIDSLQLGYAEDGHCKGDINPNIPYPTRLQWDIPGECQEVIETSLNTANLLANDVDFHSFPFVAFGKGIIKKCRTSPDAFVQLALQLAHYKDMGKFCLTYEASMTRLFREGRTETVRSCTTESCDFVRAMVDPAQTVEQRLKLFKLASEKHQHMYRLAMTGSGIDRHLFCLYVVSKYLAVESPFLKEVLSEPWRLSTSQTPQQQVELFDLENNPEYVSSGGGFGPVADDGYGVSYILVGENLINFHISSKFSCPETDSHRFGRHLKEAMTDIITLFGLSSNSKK
# Sequence of UniProt Q9H3Z4 (Q9H3Z4 whole entry, looked up): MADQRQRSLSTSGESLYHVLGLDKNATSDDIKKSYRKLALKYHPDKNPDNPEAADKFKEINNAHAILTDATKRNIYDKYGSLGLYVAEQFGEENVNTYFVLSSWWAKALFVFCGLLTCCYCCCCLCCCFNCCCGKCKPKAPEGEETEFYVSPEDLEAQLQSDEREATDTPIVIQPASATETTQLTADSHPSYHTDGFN
# Sequence of UniProt O95628 (O95628 whole entry, looked up): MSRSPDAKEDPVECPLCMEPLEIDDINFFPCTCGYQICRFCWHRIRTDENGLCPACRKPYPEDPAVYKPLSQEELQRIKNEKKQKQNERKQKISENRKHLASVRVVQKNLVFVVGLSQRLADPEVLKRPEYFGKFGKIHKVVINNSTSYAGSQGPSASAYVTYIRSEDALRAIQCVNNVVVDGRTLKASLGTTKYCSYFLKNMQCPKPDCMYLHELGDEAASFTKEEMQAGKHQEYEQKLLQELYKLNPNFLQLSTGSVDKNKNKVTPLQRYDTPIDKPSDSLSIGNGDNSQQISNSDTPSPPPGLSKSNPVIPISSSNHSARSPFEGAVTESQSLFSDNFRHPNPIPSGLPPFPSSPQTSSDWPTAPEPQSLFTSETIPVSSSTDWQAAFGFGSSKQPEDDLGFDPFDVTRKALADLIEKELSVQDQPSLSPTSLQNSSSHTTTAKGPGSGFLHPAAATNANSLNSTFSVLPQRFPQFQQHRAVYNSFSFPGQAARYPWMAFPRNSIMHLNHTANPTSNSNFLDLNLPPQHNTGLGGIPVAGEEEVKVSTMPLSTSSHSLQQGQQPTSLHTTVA
# Sequence of UniProt Q99766 (Q99766 whole entry, looked up): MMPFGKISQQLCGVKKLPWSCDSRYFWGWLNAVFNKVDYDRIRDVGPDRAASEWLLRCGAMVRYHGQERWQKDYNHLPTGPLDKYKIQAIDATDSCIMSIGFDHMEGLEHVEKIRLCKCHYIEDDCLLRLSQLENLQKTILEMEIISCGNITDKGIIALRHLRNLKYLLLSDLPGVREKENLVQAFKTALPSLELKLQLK
Target,log2 fold change (erlotinib),log2 fold change [1],log2 fold change [2],log2 fold change [3],log2 fold change [4],log2 fold change [5],log2 fold change [6],log2 fold change [7],log2 fold change [8],log2 fold change (IRAK-1-4 Inhibitor I)
DHRS11 (UniProt Q6UWP2),0.054,-0.017,-0.004,0.017,-0.006,-0.015,-0.008,-0.041,0.042,-0.02
COTL1 (UniProt Q14019),-0.012,0.04,0.013,-0.006,-0.02,0,0.004,0.022,0.008,-0.03
DOCK10 (UniProt Q96BY6),-0.23,-0.191,-0.03,0.007,-0.094,-0.048,-0.034,-0.064,-0.028,-0.017
DCP1A (UniProt Q9NPI6),0.038,0.025,0.03,0.004,-0.03,0.014,-0.033,0.013,0.012,-0.045
DHFR (UniProt P00374),0.031,0.046,-0.023,-0.019,0.045,0.025,-0.01,0.034,0.019,-0.055
COMT (UniProt P21964),0.031,-0.03,-0.01,0.011,-0.029,0.001,0.043,-0.024,-0.033,0.019
CLASP2 isoform 3 (UniProt O75122),0.032,-0.014,-0.022,-0.032,-0.018,0,-0.024,-0.024,0.057,-0.012
DPH5 isoform 5 (UniProt Q9H2P9),0.008,-0.028,-0.025,0.066,-0.017,0.074,0.046,-0.027,0.027,0.009
"CLUH, A0A494C0R8",0.077,-0.023,-0.041,0.02,0.225,0,-0.114,0.05,-0.063,0.008
CTPS2 (UniProt Q9NRF8),-0.009,-0.008,-0.016,-0.01,0.01,-0.008,0,-0.021,-0.015,-0.006
CIP2A (UniProt Q8TCG1),0.057,0.18,-0.086,0.034,-0.019,0.019,-0.11,-0.002,0.02,0.007
CSNK2A2 (UniProt P19784),0,-0.209,-0.015,0.383,0.699 (active),0.032,0.375,0.277,0.024,0.022
CNOT4 isoform 9 (UniProt O95628),0,0.005,0.015,-0.04,0,-0.105,0.015,0.003,-0.013,0.054
CSNK2A1 (UniProt P68400),0.005,-0.111,-0.02,0.225,0.356 (active),0.017,0.219,0.112,-0.02,0
CIAO2A (UniProt Q9H5X1),-0.052,0.029,0.03,-0.056,-0.071,-0.025,-0.007,0.04,0.009,0.032
CIC (UniProt I3L2J0),0.013,-0.248,0.079,0.122,0.027,-0.047,-0.062,0.005,-0.04,0.04
DLGAP5 (UniProt Q15398),-0.015,0.023,-0.006,-0.024,-0.02,0.026,-0.021,-0.013,-0.013,-0.009
DMAC2L (UniProt Q99766),-0.057,0.033,-0.017,0.008,-0.074,0.015,-0.066,-0.068,0.027,-0.005
CLP1 (UniProt Q92989),0.024,0.027,-0.011,-0.001,-0.045,-0.014,0.034,-0.024,-0.033,-0.045
DLD (UniProt P09622),0.014,0,0.022,-0.01,0.025,0.004,0.007,0.008,0.006,0.026
CPT1A (UniProt P50416),-0.029,-0.034,0.01,-0.001,-0.05,0.002,0.011,-0.036,0.024,-0.008
DDX54 isoform 2 (UniProt Q8TDD1),-0.088,-0.36,-0.038,-0.035,-0.191,-0.001,-0.054,0.069,0.014,-0.058
CRABP2 (UniProt P29373),0.026,-0.112,-0.017,-0.063,0.2,-0.042,-0.151,0.399 (active),0.309,-0.024
DNAJC3 (UniProt Q13217),-0.002,-0.057,0.06,0.008,-0.021,-0.032,-0.02,-0.033,-0.047,0.011
DOCK8 (UniProt Q8NF50),-0.001,-0.073,-0.016,0.018,0.005,0.017,-0.023,0.04,-0.021,0.014
DNAJC5 (UniProt Q9H3Z4),-0.003,0.037,-0.018,-0.021,0.053,0.033,0,0.049,-0.005,-0.012
CLASP1 (UniProt Q7Z460),0.042,0.082,-0.029,-0.022,0.01,0.026,-0.041,-0.035,0.02,0.029
CYP51A1 (UniProt Q16850),-0.029,0.045,0.193,0.058,-0.087,-0.041,0.118,-0.092,-0.023,0.043
DENND6A (UniProt Q8IWF6),-0.019,0.232,0.004,0.073,0.048,0.024,0.003,0.029,0.083,0.025
CMSS1 (UniProt Q9BQ75),-0.029,0.018,-0.031,0.011,-0.059,-0.004,0.011,-0.011,0.03,-0.035
